An excerpt weighted towards active compounds, which were near 3.5% of everything screened.
GPR151 ag – human GPR151 activation. activation, % at 11.2 µM. AID 1508602. PathHunter beta-arrestin GPR151 cells, luminescence. 650,000 tested, 1% active; in the data active = activation above about 4.9%;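 also: 0% = median of compound wells and 100% = cells with positive control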
FBW7 act – human FBW7 E3 ligase activation, primary screen; AlphaScreen FBW7–phospho-cyclin E peptide binding, activator screen; normalized activity (activation), % at 26.1 µM; 650,000 tested, 0.13% active; in the data active = normalized activity above about 1.9%;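 also: purified mutant Fbw7 with reduced substrate affinity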
TEAD-YAP block – TEAD-YAP interaction inhibition | HEK-TIYL cells, TEAD-Gal4/YAP UAS-luciferase luminescence | inhibition, % at 9.12 µM | 640,000 tested, 1.4% active; in the data active = inhibition above about 32%;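 also: 0% = median of test compound wells and 100% = reference inhibitor wells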
MITF inh – inhibitors of human MITF; AlphaScreen MITF homodimerization, bead proximity signal; inhibition, % at 2.6 µM; 650,000 tested, 0.91% active; AID 1259374; in the data active = inhibition above about 50%;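 also: 0% = vehicle wells with protein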
GPR151 confirm – confirmation of human GPR151 activators; 6,700 tested, under 10 active; activation, % at 11.2 µM; shares compounds with GPR151 ag; AID 1508609; GPR151 PathHunter beta-arrestin cells, luminescence, 90 min; % of EA-reagent control over plate median;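 active = mean percent activation across replicates above the confirmation screen cutoff of 4.91%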
GPR119 counter – activates human GPR119 in a GPR151 counter-screen; shares compounds with GPR151 ag; activation, % at 11.2 µM; 6,700 tested, 0.3% active; GPR119 PathHunter beta-arrestin cells, luminescence, 90 min; 0 = compound-well median, 100 = enzyme-acceptor control;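 active = mean percent activation in the counterscreen above 29.09%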;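 also: counterscreen on off-target GPR119 to flag nonselective hits from the GPR151 activator screen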
Target sequence (Q8TDV5 whole entry, looked up): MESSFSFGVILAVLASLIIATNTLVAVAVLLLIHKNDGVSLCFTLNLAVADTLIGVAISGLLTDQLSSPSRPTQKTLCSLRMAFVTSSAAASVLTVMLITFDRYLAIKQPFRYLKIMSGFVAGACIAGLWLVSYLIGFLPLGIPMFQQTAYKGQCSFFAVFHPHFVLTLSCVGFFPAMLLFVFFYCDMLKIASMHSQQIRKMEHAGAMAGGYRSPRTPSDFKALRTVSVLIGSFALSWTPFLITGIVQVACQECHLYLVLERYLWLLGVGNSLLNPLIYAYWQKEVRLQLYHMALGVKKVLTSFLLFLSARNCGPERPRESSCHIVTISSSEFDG
Active calls of the source: *; . = no result shown; ! = repeats disagree.

SMILES	GPR151 ag	FBW7 act	TEAD-YAP block	MITF inh	GPR151 confirm	GPR119 counter
Cc1cc2nc(C3CCCCN3C(=O)c3c(C)noc3C)[nH]c2cc1C (stereo not drawn)	0	0	-10	4	.	.
CN1CCCC(OC(=O)c2cc(Br)ccc2Cl)C1 (stereo not drawn)	6.2*	0	0	25	-1	-1
CC(C)c1ccc(N2C(=O)NC(=O)/C(=C/c3ccccc3O)C2=O)cc1	12*	0	10	14	0	-1
Cc1cc(=O)[nH]c(N/N=C/C=C2\N(C)c3ccccc3C2(C)C)n1	5.0*	-1	6	24	0	-3
CS(=O)(=O)N(CC(=O)N1CCC(C(N)=O)CC1)c1ccc(Oc2ccccc2)cc1	5.0*	0	-8	-2	-1	-6
Cc1ccc(NC(=O)CN2C(=O)CCc3ccccc32)nc1	-1	0	-5	-6	.	.
O=C(O)c1ccc(Oc2ccc(N3C(=O)c4ccc(Oc5ccc([N+](=O)[O-])cc5)cc4C3=O)cc2)cc1	1	0	-5	1	.	.
CN1C(=O)C(=Cc2ccc(OCc3ccccc3C#N)cc2)C(=O)N(C)C1=S	0	0	-14	11	.	.
O=C(NCc1ccncc1)c1cc(COc2c(F)cccc2F)on1	-1	0	7	-11	.	.
CCN(CC)C(=O)Cn1cnc2sc(C(=O)Nc3cc(OC)ccc3OC)c(C)c2c1=O	0	0	0	3	.	.
Cn1c(=O)c2c(nc(N3CCCCCC3)n2CCc2ccccc2)n(C)c1=O	5.0*	0	-7	-11	2	8
O=C(NN1C(=O)C2C(c3ccccc3)C=CC(c3ccccc3)C2C1=O)c1ccncc1 (stereo not drawn)	6.1*	0	8	-20	0	-5
COCCCNC(=O)c1ccc2c(c1)NC(=O)/C(=C\c1ccc(OC)cc1)S2	7.2*	0	6	-1	0	0
O=C(CNC1CCCc2ccccc21)NCc1ccco1 (stereo not drawn)	0	0	-3	32	.	.
O=C(O)c1cccc(NS(=O)(=O)c2cccc([N+](=O)[O-])c2)c1	0	1	12	12	.	.
O=C(c1cc2cc([N+](=O)[O-])ccc2oc1=O)N1CCc2ccccc21	-1	1	2	5	.	.
N#Cc1c(NC(=O)c2cc3ccccc3oc2=O)sc2c1CCCCCC2	0	0	7	38	.	.
C1CNCCOCCOCCNCCN1	-1	0	-2	23	.	.
CCCC1=NN2C(=N)/C(=C/c3ccc(OCCOc4ccc(C(C)(C)C)cc4)c(OC)c3)C(=O)N=C2S1	0	0	7	1	.	.
COCCCNC(=O)CN(c1cc(Cl)ccc1Cl)S(C)(=O)=O	11*	0	-6	3	0	-9
c1ccc(CNc2nc(Nc3ccncc3)nc3c2ncn3-c2ccccc2)cc1	6.6*	0	-3	-1	-1	-14
O=S(=O)(c1ccc2c(c1)OCCO2)N1CCN(c2cccc(C(F)(F)F)c2)CC1	1	0	18	18	.	.
O=C(Nc1ccc2c(c1)CN(Cc1cccnc1)CC2)C1CCCO1 (stereo not drawn)	0	0	0	12	.	.
COc1ccccc1Nc1nc(-c2sc(C)nc2C)cs1	1	0	-50	18	.	.
CCN1CCN(Cc2nnnn2Cc2ccco2)CC1	-1	0	17	10	.	.
SMILES	GPR151 ag	FBW7 act	TEAD-YAP block	MITF inh	GPR151 confirm	GPR119 counter
COc1ccc(/C=C2\C(=O)NC(=O)N(c3ccccc3OC)C2=O)cc1	4.9*	0	-3	-4	0	10
Cc1ccc(C(=O)N/N=C/c2ccc([N+](=O)[O-])s2)cc1	0	0	26	-4	.	.
O=C(CSc1cc(Cl)ccc1Cl)NCC(O)c1ccc([N+](=O)[O-])cc1 (stereo not drawn)	0	0	3	10	.	.
Cc1ccc(N2CC(NC(=O)NCc3ccco3)CC2=O)cc1C (stereo not drawn)	5.8*	1	6	1	1	-1
Cc1oc(C)c(S(=O)(=O)NC(C)C)c1C(=O)NCc1ccco1	7.1*	0	2	-2	2	1
COc1ccc(-c2cnnc(N[C@H]3CCCCNC3=O)n2)cc1	0	0	-20	2	.	.
COc1ccc(-c2noc(-c3ccccc3C)n2)cc1	1	0	-50	-12	.	.
Cc1cccc(N2C(=O)NC(=O)/C(=C\c3cccc(O)c3)C2=O)c1	1	0	-3	4	.	.
O=C(Cc1ccc(Cl)cc1Cl)N1CCN(c2ccc(O)cc2)CC1	5.2*	1	-7	4	0	-3
Cc1cc(=O)c2cc([N+](=O)[O-])ccc2[nH]1	-1	0	6	-1	.	.
CCOc1ccc(C=Nc2ccc(C(C)=O)cc2)c(O)c1	5.6*	0	-32	5	-1	-13
O=C(COc1ccc(Cl)cc1)Nc1ccc(-c2cn3cccnc3n2)cc1	8.6*	23*	-5	-6	3	11
CCn1c(COc2ncnc3ccccc23)nc2cc(S(=O)(=O)N(C)C)ccc21	5.2*	0	-4	2	-1	0
Cc1ccc(-c2c(Nc3ccc(Cl)cc3)c(=O)c2=O)cc1	5.0*	0	-3	3	2	8
NC(=O)C1(N2CCCCC2)CCN(S(=O)(=O)c2ccc(Cl)cc2)CC1	5.4*	0	-9	-2	0	3
CC(Cc1nnc(-c2ccccc2)n1N)C(=O)O (stereo not drawn)	9.8*	0	6	6	0	4
CC(=O)Nc1ccc(Nc2nc(-c3ccc(C(=O)NC4CC4)cc3)nc3nc[nH]c23)cc1	7.8*	0	-7	-2	2	-11
O=C(CSc1ccc(F)cc1)NNC(=O)CC12CC3CC(CC(C3)C1)C2	2	0	-4	-6	.	.
COc1ccccc1CNC(=O)c1nnn(Cc2ccccc2)c1N	14*	0	-6	-4	-1	-11
CCOC(=O)C1CCN(C(=O)Cc2c(C(=O)O)[nH]c3ccc(Cl)cc23)CC1	5.3*	0	-7	6	0	-1
CCOC(=O)CCC(=O)Nc1cccc2c(NC(=O)CCC(=O)OCC)cccc12	2	0	-10	-27	.	.
